Laboratory results as given in PubChem BioAssay (NCI).
Several values for one entry are separate records, joined by “and”; a condition that tells them apart may be missing. Equal values may be shown once. Compounds without any hit were thinned out: in the full panel of roughly 83,000, 20% have a hit.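 Treatment: one concentration, 48 hours, 96-well format. Scoring: percent growth, with anything below 10 considered active.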 Activity calls are given as the source filed them.

Experiments:
Test in all cases: NCI-60 one-dose screen, 48 h (100 = growth as untreated, 0 = no growth, -100 = all killed)
HCT-15 colon = details: 10 µM
HT29 colon = details: 10 µM
SNB-75 CNS = details: 10 µM
SNB-19 CNS = details: 10 µM
U251 CNS = details: 10 µM
PC-3 prostate = details: 10 µM
SK-MEL-5 melanoma = details: 10 µM
UACC-62 melanoma = details: 10 µM unless noted
LOX IMVI melanoma = details: 10 µM
SK-MEL-28 melanoma = details: 10 µM
SK-MEL-2 melanoma = details: 10 µM
EKVX NSCLC = details: 10 µM
SN12C renal = details: 10 µM
UO-31 renal = details: 10 µM
TK-10 renal = details: 10 µM unless noted
ACHN renal = details: 10 µM
CAKI-1 renal = details: 10 µM
HL-60(TB) leukemia = details: 10 µM
CCRF-CEM leukemia = details: 10 µM
A498 renal = details: 10 µM

Row | SMILES | growth (HCT-15 colon) | growth (HT29 colon) | growth (SNB-75 CNS) | growth (SNB-19 CNS) | growth (U251 CNS) | growth (PC-3 prostate) | growth (SK-MEL-5 melanoma) | growth (UACC-62 melanoma) | growth (LOX IMVI melanoma) | growth (SK-MEL-28 melanoma) | growth (SK-MEL-2 melanoma) | growth (EKVX NSCLC) | growth (SN12C renal) | growth (UO-31 renal) | growth (TK-10 renal) | growth (ACHN renal) | growth (CAKI-1 renal) | growth (HL-60(TB) leukemia) | growth (CCRF-CEM leukemia) | growth (A498 renal)
1 | CCOP(=O)(OCC)/C(C#N)=C/c1ccc(Br)cc1 | 96.3% (inactive) | 98.2% (inactive) | 86.6% (inactive) | 96.8% (inactive) | 99.3% (inactive) | 95.9% (inactive) | 108% (inactive) | 88.6% (inactive) | 95.5% (inactive) | 115% (inactive) | 103% (inactive) | 97.6% (inactive) | 98.5% (inactive) | 81.3% (inactive) | 104% (inactive) | 98.6% (inactive) | 76.2% (inactive) | 92.1% (inactive) | 100% (inactive) | –
2 | COc1ccccc1[As]=[As]c1ccccc1OC (stereo not given) | -87.2% (active) | -76.9% (active) | -91.8% (active) | -84.5% (active) | -83.3% (active) | -78.9% (active) | -99.3% (active) | -84.6% (active) | -97.3% (active) | -83% (active) | -86.9% (active) | -67.7% (active) | -83.3% (active) | -93.1% (active) | -95.8% (active) | -96.9% (active) | -86.5% (active) | -37.1% (active) | 2.34% (active) | –
3 | Cn1c(O)c(N=O)c(=O)n(C)c1=O | 104% (inactive) and 111% (inactive) | 117% (inactive) and 114% (inactive) | 99.3% (inactive) and 95.2% (inactive) | 107% (inactive) and 98.5% (inactive) | 94.6% (inactive) and 109% (inactive) | 101% (inactive) and 95.1% (inactive) | 100% (inactive) and 98.1% (inactive) | 99.7% (inactive) and 93.3% (inactive) | 91.4% (inactive) and 94.4% (inactive) | 113% (inactive) and 107% (inactive) | 108% (inactive) and 109% (inactive) | 110% (inactive) and 107% (inactive) | 108% (inactive) and 94.7% (inactive) | 89.1% (inactive) and 85.7% (inactive) | 102% (inactive) and 105% (inactive) | 110% (inactive) and 105% (inactive) | 107% (inactive) and 113% (inactive) | – | 111% (inactive) and 113% (inactive) | –
4 | COc1ccccc1/C=C/[N+](=O)[O-] | 42.3% (inactive) | 39.5% (inactive) | 69.4% (inactive) | 86.9% (inactive) | 50.3% (inactive) | 64.1% (inactive) | 83.4% (inactive) | 73% (inactive) | 37.4% (inactive) | 79.4% (inactive) | 104% (inactive) | 72.6% (inactive) | 83.2% (inactive) | 62% (inactive) | 72.9% (inactive) | 55.5% (inactive) | 70.9% (inactive) | – | – | –
5 | CC/C(=C/c1ccc(OC)cc1)[N+](=O)[O-] | -35.4% (active) | 3.04% (active) | 53.9% (inactive) | 30.1% (inactive) | 22.5% (inactive) | 59.2% (inactive) | 36.2% (inactive) | -60.8% (active) | -92.5% (active) | -52.4% (active) | 27% (inactive) | 78% (inactive) | -43.7% (active) | -61.6% (active) | -9.47% (active) | -43% (active) | 1.94% (active) | -1.61% (active) | -9.4% (active) | 85.5% (inactive)
6 | CC12OOC(c3ccccc31)c1c2ccc2ccccc12 (stereo not given) | -93.2% (active) | -81.3% (active) | -20.4% (active) | 64.8% (inactive) | 50.3% (inactive) | -74.4% (active) | 61.7% (inactive) | 59.6% (inactive) | -91.2% (active) | – | 71.7% (inactive) | -51.5% (active) | 94.4% (inactive) | -95.4% (active) | -42.6% (active) | -100% (active) | -56.1% (active) | -63.5% (active) | -41.8% (active) | –
7 | CC(=O)Nc1c2sscc-2n(C)c1=O | -100% (active) | -76.2% (active) | -98.3% (active) | -100% (active) | -100% (active) | -95.9% (active) | -100% (active) | -99.2% (active) | -98.3% (active) | – | -76% (active) | -98.8% (active) | -98.5% (active) | -100% (active) | -100% (active) | -100% (active) | -100% (active) | -53% (active) | -58.3% (active) | -100% (active)
8 | Oc1ccccc1-c1ccccc1 | 104% (inactive) and 94.6% (inactive) | 97% (inactive) and 98.8% (inactive) | 97.4% (inactive) and 79.2% (inactive) | 101% (inactive) and 93.4% (inactive) | 99% (inactive) and 98.1% (inactive) | 94.4% (inactive) and 98.6% (inactive) | 102% (inactive) and 97.7% (inactive) | 98.5% (inactive) and 96% (inactive) | 92.3% (inactive) and 108% (inactive) | 112% (inactive) and 102% (inactive) | 98.1% (inactive) and 98.2% (inactive) | 116% (inactive) | 104% (inactive) and 92.6% (inactive) | 91.1% (inactive) | 97.4% (inactive) and 105% (inactive) | 95.2% (inactive) and 104% (inactive) | 97.4% (inactive) and 121% (inactive) | 96.2% (inactive) and 103% (inactive) | 103% (inactive) and 94.8% (inactive) | 85.5% (inactive) and 108% (inactive)
9 | CC/C(=C/c1ccc(OC)cc1OC)[N+](=O)[O-] | -35.9% (active) | -1.29% (active) | 44.9% (inactive) | 41.6% (inactive) | 43.5% (inactive) | 50% (inactive) | 38.1% (inactive) | -36.2% (active) | -85.1% (active) | 2.66% (active) | 34.4% (inactive) | 79.9% (inactive) | 15.9% (inactive) | 28.1% (inactive) | 11.1% (inactive) | -43.1% (active) | 49.2% (inactive) | – | – | –
10 | O=[N+]([O-])/C=C/c1ccc([N+](=O)[O-])cc1 | -30.1% (active) and 12.6% (inactive) | -46.8% (active) and 72.9% (inactive) | 48.7% (inactive) and 90.1% (inactive) | 72.6% (inactive) and 96.2% (inactive) | -16.5% (active) and 87.8% (inactive) | 43.4% (inactive) and 92% (inactive) | 97.9% (inactive) | 71.5% (inactive) and 81.1% (inactive) | -90.1% (active) and 70% (inactive) | 82.2% (inactive) and 103% (inactive) | -43.8% (active) and 79.7% (inactive) | 78.2% (inactive) and 84.1% (inactive) | 64.4% (inactive) and 62% (inactive) | -82.9% (active) and 62.7% (inactive) | 18.8% (inactive) and 88.6% (inactive) | 21.5% (inactive) and 76.4% (inactive) | 38.8% (inactive) | – | 34.8% (inactive) | –
11 | O=C1CCC(=O)N1SC(Cl)(Cl)Cl | 107% (inactive) | 102% (inactive) | 92.1% (inactive) | 103% (inactive) | 118% (inactive) | 91.2% (inactive) | 99.5% (inactive) | 106% (inactive) | 108% (inactive) | 107% (inactive) | 97% (inactive) | 117% (inactive) | 102% (inactive) | 99.1% (inactive) | 99.2% (inactive) | 110% (inactive) | 109% (inactive) | – | 94.5% (inactive) | –
12 | O=C(CCl)Nc1ccc(Cl)cc1 | 37.2% (inactive) | 41.2% (inactive) | 62.4% (inactive) | 79.1% (inactive) | 0.303% (active) | 62.9% (inactive) | 30.3% (inactive) | 47.1% (inactive) | 38.3% (inactive) | 69.5% (inactive) | – | 101% (inactive) | 35.8% (inactive) | 79.7% (inactive) | 66.7% (inactive) | 62.4% (inactive) | -7.72% (active) | – | 26.3% (inactive) | 113% (inactive)
13 | CC(C)(C)OOC(=O)/C=C\C(=O)OOC(C)(C)C | 106% (inactive) | 105% (inactive) | 98.5% (inactive) | 91.9% (inactive) | 99.2% (inactive) | 95.4% (inactive) | 106% (inactive) | 94.7% (inactive) | 107% (inactive) | 109% (inactive) | 103% (inactive) | 123% (inactive) | 97.3% (inactive) | 103% (inactive) | 101% (inactive) | 108% (inactive) | 127% (inactive) | – | 96.4% (inactive) | 109% (inactive)
